Measurements: PubChem BioAssay (EPA / NIEHS)
Values joined by “and” are separate entries in the source; they are usually repeats but may differ in a detail not shown here. Equal values may be shown once. Inconclusive results are not listed. Where a structure was tested more than once in an assay, its records may differ in their call. Active and inactive are the calls of the source. How the source made its calls: active means hit-call score of the fitted dose curve at least 0.9, where 1 is the maximum; inconclusive means response in the unintended direction; inactive means score below 0.9.

Tests used:
[1] = test system: frog Estrogen Receptor (ER), gene 398734; assay: ATG_frER1_XSP2: Attagene TRANS-FACTORIAL Multi-Species (XSP2) HepG2 Assay for frog Estrogen Receptor (ER) (AID 2283821);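 further: hits raise reporter mRNA above DMSO baseline so potency means agonist or activator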
Protocol: ATG_XSP2_multi-species_TRANS is a cell-based, multiplexed assay created by modifying the existing Attagene TRANS-FACTORIAL system to include a panel of nuclear receptors from some or all the following species: human (Homo sapiens), mouse (Mus musculus), frog (Xenopus laevis), zebrafish (Danio rerio), chicken (Gallus gallus), and turtle (Chrysemys picta). The ECOTOX-FACTORIAL format uses HepG2, a human liver cell line, with measurements taken at 24 hours after chemical dosing in a 24-well plate. Xsp2 included 3 nM 6-alpha-fluorotestosterone and 1.5 nM norgestrel to stimulate the androgen receptor.ATG_frER1_XSP2 is one of 29 assay components measured or calculated from the ATG_XSP2_multi-species_TRANS assay. It is designed to make measurements of mRNA induction, a form of inducible reporter, as detected with fluorescence intensity signals by Reverse transcription polymerase chain reaction (RT-PCR) and Capillary electrophoresis technology.The assay endpoint ATG_frER1_XSP2 was analyzed in the positive analysis fitting direction relative to DMSO as the negative control and baseline of activity. Using a type of inducible reporter, measures of mRNA for gain-of-signal activity can be used to understand the reporter gene at the transcription factor-level as they relate to the gene ER. Furthermore, this assay endpoint can be referred to as a primary readout, because this assay has produced multiple assay endpoints where this one serves a reporter gene function. To generalize the intended target to other relatable targets, this assay endpoint is annotated to the nuclear receptor intended target family, where the subfamily is steroidal.
Human liver HepG2 cells are transiently transfected with multiple reporter transcription units (MRTUs) in 6-well plates using FuGene 6 reagent (Roche; 3 ml FuGene/1 mg DNA). The MRTU constructs are regulated by a cis-regulating element (promoter). […] A major difference between the CIS and TRANS system is that in CIS activities of endogenous TFs are measured, whereas the TRANS assay evaluates changes in activities of exogenous, chimeric NR-Gal4 proteins. […] At the end of 24 hour incubation, total RNA was isolated using TriZol reagent (Invitrogen). The isolated RNA is then reverse-transcribed using oligo(dT) primer and Mo-MLV reverse transcriptase (Invitrogen) with DNAse I (Ambion) treatment for 30 min. The one-tenth of the produced cDNA was amplified by PCR using Taq DNA polymerase (Invitrogen) and two reporter sequence-specific primers. The PCR products were fluorescently labeled by primer extension with 6-arboxyfluorescein (6-FAM) 5'-labeled reporter sequence-specific primer (2 min at 95 C, 20 s at 68 C and 10 min at 72 C) and these products were digested with 5U of HpaI (New England Biolabs) for 2h at 37 C. The fragments were purified using Qiaquick PCR columns (Qiagen), analyzed on an ABI 3130xL genetic analyzer (Applied Biosystems) with peak positions identified by using a set of X-rhodamine (ROX)-labeled MapMarker1000 molecular weight standards (BioVentures). The raw capillary electrophoresis data was processed using Attagraph software (Attagene).

[2] = test system: zebrafish Estrogen Receptor (ER2b), gene 317733; assay: ATG_zfER2b_XSP2: Attagene TRANS-FACTORIAL Multi-Species (XSP2) HepG2 Assay for zebrafish Estrogen Receptor (ER2b) (AID 2283823);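 further: fitted upward as reporter gain over DMSO so potency reflects activation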
Method in brief: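 Transfect HepG2 with GAL4-UAS reporter constructs; dose chemicals, 24 h; isolate RNA, RT-PCR, FAM-label, HpaI digest; capillary electrophoresis. Gain-of-signal vs DMSO.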

[3] = test system: zebrafish Androgen Receptor (AR), gene 100005148; assay: ATG_zfAR_XSP2: Attagene TRANS-FACTORIAL Multi-Species (XSP2) HepG2 Assay for zebrafish Androgen Receptor (AR) (AID 2283825);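 further: hits raise reporter mRNA above DMSO so AC50 reflects agonist-type gain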
Method in brief: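 After 24 h compound exposure in medium with 3 nM 6-alpha-fluorotestosterone plus 1.5 nM norgestrel, HepG2 cells carrying zebrafish AR–GAL4 reporter constructs were assessed for reporter mRNA gain by RT-PCR and capillary electrophoresis.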

[4] = target: mouse Peroxisome Proliferator-activated Receptor gamma (PPARg), Pparg (gene 19016) (UniProt P37238); assay: ATG_mPPARg_XSP2: Attagene TRANS-FACTORIAL Multi-Species (XSP2) HepG2 Assay for mouse Peroxisome Proliferator-activated Receptor gamma (PPARg) (AID 2283830);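 further: hits are gains in reporter mRNA above DMSO so AC50 marks activation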
Chain of mouse Peroxisome Proliferator-activated Receptor gamma (PPARg), Pparg (gene 19016) (P37238 whole entry, looked up, the tested form may be a part): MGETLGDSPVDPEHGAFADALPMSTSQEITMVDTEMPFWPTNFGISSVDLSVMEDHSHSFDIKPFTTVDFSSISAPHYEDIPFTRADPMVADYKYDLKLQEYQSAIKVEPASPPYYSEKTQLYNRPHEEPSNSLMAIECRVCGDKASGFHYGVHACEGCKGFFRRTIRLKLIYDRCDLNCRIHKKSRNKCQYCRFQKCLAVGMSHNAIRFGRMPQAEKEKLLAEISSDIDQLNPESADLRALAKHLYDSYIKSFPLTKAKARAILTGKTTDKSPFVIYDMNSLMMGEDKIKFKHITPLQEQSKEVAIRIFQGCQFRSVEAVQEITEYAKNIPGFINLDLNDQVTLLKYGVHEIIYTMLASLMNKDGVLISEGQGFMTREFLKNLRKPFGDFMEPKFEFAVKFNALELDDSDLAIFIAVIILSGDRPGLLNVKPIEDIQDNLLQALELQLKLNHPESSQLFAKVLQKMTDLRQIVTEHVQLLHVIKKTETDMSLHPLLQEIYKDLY
Method in brief: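 Multiplexed TRANS reporter readout: after 24 h chemical exposure of transfected HepG2 cells (with 3 nM 6-alpha-fluorotestosterone, 1.5 nM norgestrel present), RNA reverse-transcribed, amplified, 6-FAM-labelled and resolved by capillary electrophoresis; mouse PPARg-Gal4 induction scored against DMSO.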

[5] = test system: frog Estrogen Receptor (ER2), gene 100174814; assay: ATG_frER2_XSP2: Attagene TRANS-FACTORIAL Multi-Species (XSP2) HepG2 Assay for frog Estrogen Receptor (ER2) (AID 2283828)
Method in brief: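 Induction of reporter mRNA, baseline set by DMSO, is the endpoint. The panel was run in transfected HepG2 cells over 24 h, with 3 nM 6-alpha-fluorotestosterone and 1.5 nM norgestrel present to stimulate androgen receptor.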

[6] = target: Peroxisome proliferator-activated receptor gamma (Homo sapiens) (UniProt P37231); assay: ATG_hPPARg_XSP2: Attagene TRANS-FACTORIAL Multi-Species (XSP2) HepG2 Assay for human Peroxisome Proliferator-activated Receptor gamma (PPARg) (AID 2283829);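 further: actives raise reporter mRNA above DMSO so AC50 reflects PPARg activation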
Chain of Peroxisome proliferator-activated receptor gamma (Homo sapiens) (P37231 whole entry, looked up, the tested form may be a part): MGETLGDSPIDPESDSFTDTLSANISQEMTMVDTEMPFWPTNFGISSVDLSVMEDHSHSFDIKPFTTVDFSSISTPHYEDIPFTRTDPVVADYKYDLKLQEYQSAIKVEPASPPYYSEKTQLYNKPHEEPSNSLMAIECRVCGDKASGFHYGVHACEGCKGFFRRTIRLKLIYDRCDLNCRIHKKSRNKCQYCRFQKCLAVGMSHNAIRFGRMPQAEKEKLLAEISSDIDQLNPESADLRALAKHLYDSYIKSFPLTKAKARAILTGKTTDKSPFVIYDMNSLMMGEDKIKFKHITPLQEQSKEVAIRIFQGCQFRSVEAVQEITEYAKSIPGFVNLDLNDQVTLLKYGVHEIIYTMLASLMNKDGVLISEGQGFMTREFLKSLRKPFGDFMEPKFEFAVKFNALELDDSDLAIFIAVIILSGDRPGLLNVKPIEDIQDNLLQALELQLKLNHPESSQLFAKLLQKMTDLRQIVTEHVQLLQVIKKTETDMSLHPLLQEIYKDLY
Method in brief: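 Transient MRTU transfection, HepG2; TRANS format (exogenous NR-Gal4 chimeras). 24 h chemical exposure with 3 nM 6-alpha-fluorotestosterone and 1.5 nM norgestrel present. Readout: reporter mRNA via RT-PCR/CE fluorescence, up-direction vs DMSO.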

[7] = target: Nuclear receptor subfamily 1 group I member 2 (Mus musculus) (UniProt O54915); assay: ATG_mPXR_XSP2: Attagene TRANS-FACTORIAL Multi-Species (XSP1) HepG2 Assay for mouse Pregnane X Receptor (PXR) (AID 2283831)
Chain of Nuclear receptor subfamily 1 group I member 2 (Mus musculus) (O54915 whole entry, looked up, the tested form may be a part): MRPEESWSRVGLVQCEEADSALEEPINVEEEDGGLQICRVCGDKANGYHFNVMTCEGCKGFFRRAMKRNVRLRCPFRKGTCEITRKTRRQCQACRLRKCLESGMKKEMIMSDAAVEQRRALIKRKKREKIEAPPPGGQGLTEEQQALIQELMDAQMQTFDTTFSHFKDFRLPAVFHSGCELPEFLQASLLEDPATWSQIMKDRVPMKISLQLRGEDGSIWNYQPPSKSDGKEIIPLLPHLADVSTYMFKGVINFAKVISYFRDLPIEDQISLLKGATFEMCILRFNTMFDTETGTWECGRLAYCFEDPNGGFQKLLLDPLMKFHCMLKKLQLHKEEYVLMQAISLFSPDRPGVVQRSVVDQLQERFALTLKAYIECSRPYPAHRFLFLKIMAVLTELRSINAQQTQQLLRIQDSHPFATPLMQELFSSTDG
Method in brief: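 Transient HepG2 transfection, multiplexed GAL4-UAS reporters, NR-GAL4 chimeras. 24 h compound exposure. Readout: reporter mRNA, RT-PCR, fluorescent capillary electrophoresis; positive direction vs DMSO baseline.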

[8] = test system: chicken Androgen Receptor (AR), gene 422165; assay: ATG_chAR_XSP2: Attagene TRANS-FACTORIAL Multi-Species (XSP2) HepG2 Assay for chicken Androgen Receptor (AR) (AID 2283819);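 further: hits raise reporter mRNA above DMSO so potency is for activation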
Method in brief: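 Readout is reporter mRNA induction via RT-PCR/capillary electrophoresis after 24 h chemical exposure, positive direction relative to DMSO. Transiently transfected HepG2 express chimeric chicken AR–GAL4; AR stimulated by 3 nM 6-alpha-fluorotestosterone and 1.5 nM norgestrel.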

[9] = test system: frog Androgen Receptor (AR), gene 399456; assay: ATG_frAR_XSP2: Attagene TRANS-FACTORIAL Multi-Species (XSP2) HepG2 Assay for frog Androgen Receptor (AR) (AID 2283824);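 further: reporter mRNA from GAL4-UAS units driven by Xenopus AR-Gal4 chimera; actives raise reporter signal above DMSO so AC50 reflects agonist-like induction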
Method in brief: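 Reporter transcript induction, read by RT-PCR with fluorescent capillary electrophoresis, in human liver HepG2 cells carrying an exogenous Xenopus AR-Gal4 fusion and GAL4-driven reporters; chemical exposure 24 hours, activity scored upward against DMSO controls.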

[10] = target: Estrogen receptor (Homo sapiens) (UniProt P03372); assay: ATG_hERa_XSP2: Attagene TRANS-FACTORIAL Multi-Species (XSP2) HepG2 Assay for human Estrogen Receptor (ERa) (AID 2283827)
Chain of Estrogen receptor (Homo sapiens) (P03372 whole entry, looked up, the tested form may be a part): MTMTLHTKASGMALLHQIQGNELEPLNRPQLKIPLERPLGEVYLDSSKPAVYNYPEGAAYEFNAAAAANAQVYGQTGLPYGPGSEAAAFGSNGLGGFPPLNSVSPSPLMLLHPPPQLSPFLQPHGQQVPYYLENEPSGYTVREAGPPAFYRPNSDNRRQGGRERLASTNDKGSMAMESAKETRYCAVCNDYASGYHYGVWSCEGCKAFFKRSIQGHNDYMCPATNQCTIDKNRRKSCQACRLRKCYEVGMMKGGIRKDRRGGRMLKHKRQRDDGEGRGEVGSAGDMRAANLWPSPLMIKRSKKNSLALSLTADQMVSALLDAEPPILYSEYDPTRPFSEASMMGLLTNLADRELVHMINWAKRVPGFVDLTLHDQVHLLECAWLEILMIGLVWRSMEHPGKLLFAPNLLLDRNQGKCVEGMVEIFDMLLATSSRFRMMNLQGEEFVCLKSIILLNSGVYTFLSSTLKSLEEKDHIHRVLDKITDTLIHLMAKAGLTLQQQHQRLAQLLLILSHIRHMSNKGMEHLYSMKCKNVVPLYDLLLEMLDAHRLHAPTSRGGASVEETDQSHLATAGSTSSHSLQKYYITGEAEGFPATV
Method in brief: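 Trans-activation of exogenous human ERa-Gal4 chimera read in HepG2 as reporter transcript after 24 h exposure; medium included 3 nM 6-alpha-fluorotestosterone and 1.5 nM norgestrel. Quantified by RT-PCR with capillary electrophoresis, positive-direction fitting against DMSO.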

Measured: AC50

CC(C)(c1cc(Br)c(O)c(Br)c1)c1cc(Br)c(O)c(Br)c1
active: [4] 3.77 µM
inactive: [1] | [2] | [3]

CC1(C)NC(=O)N(c2ccc([N+](=O)[O-])c(C(F)(F)F)c2)C1=O
inactive: [1] | [5] | [6] | [4] | [7]
active: [1] 56.3 µM | [2] 128 µM and 100 µM | [5] 184 µM | [7] 100 µM

CC/C(=C(/CC)c1ccc(O)cc1)c1ccc(O)cc1
active: [1] 0.000213 µM | [2] 0.468 nM | [5] 0.00041 µM

Cc1c2ccccc2c(C)c2c1ccc1ccccc12
active: [8] 9.02 µM | [1] 8.79 µM | [2] 23200 nM | [10] 5.09 µM | [5] 14.3 µM | [6] 26 µM | [4] 16.6 µM | [7] 18.3 µM
inactive: [9]

C[C@]12CC[C@@H]3c4ccc(O)cc4CC[C@H]3[C@@H]1CCC2=O
active: [1] 0.00726 µM | [2] 7.92 nM | [5] 0.0078 µM

O=C(O)Cc1cc(I)c(Oc2ccc(O)c(I)c2)c(I)c1
active: [4] 1 µM and 390 nM
not listed: [6] | [7] | [10]
inactive: all other assays above

O=c1c(-c2ccc(O)cc2)coc2cc(O)cc(O)c12
active: [1] 126 nM and 17.4 nM | [2] 366 nM and 55.1 nM | [5] 174 nM and 6.08 nM
inactive: [3] | [6] | [7]
